For some of these results: Entries with a potency or affinity are not part of this list.
What was measured:
Parameters in all cases: scale not given: direction of the effect not stated beside the values
[1] = target: Protein translocase subunit SecA (Escherichia coli (strain K12)) (UniProt P10408); test: Assay to Identify E. coli SecA ATPase Inhibitors; assay type: functional; details: 30 µM
[2] = target: T1, Ubiquitin-activating enzyme e1, putative (Leishmania donovani (strain BPK282A1)) (UniProt E9BSI1); test: Leishmania donovani Ubiquitin Activating Enzyme (LdE1); assay type: functional; details: 30 µM
T1 sequence (whole entry): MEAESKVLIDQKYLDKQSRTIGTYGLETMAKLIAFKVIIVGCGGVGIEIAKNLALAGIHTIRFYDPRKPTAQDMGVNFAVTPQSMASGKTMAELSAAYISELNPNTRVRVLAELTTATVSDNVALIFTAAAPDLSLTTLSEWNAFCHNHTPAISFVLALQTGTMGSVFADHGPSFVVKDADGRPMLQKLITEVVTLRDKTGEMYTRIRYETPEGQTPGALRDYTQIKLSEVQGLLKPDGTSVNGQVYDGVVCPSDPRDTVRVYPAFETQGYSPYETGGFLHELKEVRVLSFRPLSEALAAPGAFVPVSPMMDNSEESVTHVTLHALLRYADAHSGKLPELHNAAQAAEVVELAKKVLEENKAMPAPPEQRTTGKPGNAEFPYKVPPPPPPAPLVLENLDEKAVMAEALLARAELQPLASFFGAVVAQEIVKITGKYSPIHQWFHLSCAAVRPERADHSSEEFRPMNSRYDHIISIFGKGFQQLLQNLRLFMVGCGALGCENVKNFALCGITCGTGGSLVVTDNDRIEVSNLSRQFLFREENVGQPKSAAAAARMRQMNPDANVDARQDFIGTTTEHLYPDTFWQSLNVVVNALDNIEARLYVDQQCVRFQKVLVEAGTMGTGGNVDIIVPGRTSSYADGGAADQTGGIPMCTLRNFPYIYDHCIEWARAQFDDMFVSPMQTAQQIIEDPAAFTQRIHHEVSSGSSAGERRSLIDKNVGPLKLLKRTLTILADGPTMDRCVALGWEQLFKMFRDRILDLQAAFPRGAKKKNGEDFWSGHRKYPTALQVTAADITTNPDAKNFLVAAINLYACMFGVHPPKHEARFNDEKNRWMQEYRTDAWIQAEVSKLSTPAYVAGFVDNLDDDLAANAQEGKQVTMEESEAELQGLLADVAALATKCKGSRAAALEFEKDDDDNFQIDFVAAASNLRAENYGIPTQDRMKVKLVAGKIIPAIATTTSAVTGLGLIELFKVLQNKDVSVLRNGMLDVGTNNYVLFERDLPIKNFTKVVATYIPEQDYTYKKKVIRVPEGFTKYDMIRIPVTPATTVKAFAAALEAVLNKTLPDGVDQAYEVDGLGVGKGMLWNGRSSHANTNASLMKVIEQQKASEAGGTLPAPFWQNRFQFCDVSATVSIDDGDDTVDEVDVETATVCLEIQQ

[3] = target: AMP-activated protein kinase, AMPK (Homo sapiens) (UniProt P54646+O43741+P54619+Q9UGJ0+Q9Y478+Q13131+Q9UGI9); test: AMP-dependent Kinase enzyme assay. An in vitro enzyme assay that detects ADP turnover that is directly proportional to AMPK activity. This uses naive AMPK that is activated during the assay with MK-8722; assay type: functional; details: 30 µM
[4] = target: Sialic acid-binding Ig-like lectin 9 (Homo sapiens) (UniProt Q9Y336); test: Hs-Siglec9 ALPHAscreen SOP 20170721; details: 10 µM
Sialic acid-binding Ig-like lectin 9 (Homo sapiens), sequence (Q9Y336 whole entry): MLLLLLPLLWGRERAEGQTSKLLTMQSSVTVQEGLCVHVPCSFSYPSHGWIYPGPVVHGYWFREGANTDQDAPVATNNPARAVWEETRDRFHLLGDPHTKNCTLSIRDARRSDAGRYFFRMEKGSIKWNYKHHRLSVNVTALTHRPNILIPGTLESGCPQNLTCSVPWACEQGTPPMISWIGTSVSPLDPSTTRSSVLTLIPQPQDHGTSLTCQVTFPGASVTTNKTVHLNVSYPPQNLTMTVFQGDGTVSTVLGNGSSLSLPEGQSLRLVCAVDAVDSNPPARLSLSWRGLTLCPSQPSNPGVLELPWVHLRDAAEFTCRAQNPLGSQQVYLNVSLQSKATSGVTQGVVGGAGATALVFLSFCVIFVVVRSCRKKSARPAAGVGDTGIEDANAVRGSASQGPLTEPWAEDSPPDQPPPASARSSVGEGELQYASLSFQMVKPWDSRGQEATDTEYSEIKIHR

[5] = system: Trypanosoma cruzi; test: Trypanosoma cruzi phosphomannomutase and mannose-1-phosphate guanylyltransferase assay; assay type: functional; details: 10 µM
[6] = target: T2, Arginase-2, mitochondrial (Homo sapiens) (UniProt P78540); test: in vitro enzyme assay to detect the production of urea directly proportional to the activity of Arginase II; assay type: functional; details: 33.3 µM; note: in the data most compounds retested in dose-response had high values
T2 sequence (whole entry): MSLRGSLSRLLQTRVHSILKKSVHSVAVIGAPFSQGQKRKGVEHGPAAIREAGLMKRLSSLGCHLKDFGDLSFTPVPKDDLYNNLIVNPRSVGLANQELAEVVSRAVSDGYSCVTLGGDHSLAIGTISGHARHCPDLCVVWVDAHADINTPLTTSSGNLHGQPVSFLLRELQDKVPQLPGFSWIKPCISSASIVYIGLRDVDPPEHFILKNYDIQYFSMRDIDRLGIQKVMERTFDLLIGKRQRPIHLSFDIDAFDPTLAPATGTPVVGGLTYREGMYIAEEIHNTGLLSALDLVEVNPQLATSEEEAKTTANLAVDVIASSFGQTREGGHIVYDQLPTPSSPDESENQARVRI

[7] = target: T3, Proteasome subunit beta (Trypanosoma cruzi) (UniProt O96673); test: Trypanosoma cruzi proteasome chymotrypsin-like activity (TcProtChymo) assay.; note: in the data most compounds retested in dose-response had high values; assay type: functional; details: 9.37 µM
T3 sequence (whole entry): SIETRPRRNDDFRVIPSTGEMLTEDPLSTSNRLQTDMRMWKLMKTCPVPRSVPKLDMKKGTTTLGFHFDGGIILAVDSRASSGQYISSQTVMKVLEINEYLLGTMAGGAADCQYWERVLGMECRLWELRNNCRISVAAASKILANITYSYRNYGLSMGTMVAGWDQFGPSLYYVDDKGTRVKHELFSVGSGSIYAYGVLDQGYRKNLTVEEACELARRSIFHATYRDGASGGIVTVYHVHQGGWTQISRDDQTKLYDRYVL

[8] = organism: Homo sapiens; test: To identify inhibition of the IFN signalling (Jak-Stat) pathway via expression of an eGFP reporter gene under the control of an IFN-stimulated response element (ISRE) containing MxA promoter.; assay type: functional; details: 30 µM
[9] = target: T4, Tyrosyl-tRNA synthetase, putative (Trypanosoma cruzi (strain CL Brener)) (UniProt Q4DSP6); test: Trypanosoma cruzi tyrosyl tRNA synthetase (TcYRS) _High Tyrosine SOP; assay type: functional; details: 30 µM; note: in the data most compounds retested in dose-response had high values
T4 sequence (whole entry): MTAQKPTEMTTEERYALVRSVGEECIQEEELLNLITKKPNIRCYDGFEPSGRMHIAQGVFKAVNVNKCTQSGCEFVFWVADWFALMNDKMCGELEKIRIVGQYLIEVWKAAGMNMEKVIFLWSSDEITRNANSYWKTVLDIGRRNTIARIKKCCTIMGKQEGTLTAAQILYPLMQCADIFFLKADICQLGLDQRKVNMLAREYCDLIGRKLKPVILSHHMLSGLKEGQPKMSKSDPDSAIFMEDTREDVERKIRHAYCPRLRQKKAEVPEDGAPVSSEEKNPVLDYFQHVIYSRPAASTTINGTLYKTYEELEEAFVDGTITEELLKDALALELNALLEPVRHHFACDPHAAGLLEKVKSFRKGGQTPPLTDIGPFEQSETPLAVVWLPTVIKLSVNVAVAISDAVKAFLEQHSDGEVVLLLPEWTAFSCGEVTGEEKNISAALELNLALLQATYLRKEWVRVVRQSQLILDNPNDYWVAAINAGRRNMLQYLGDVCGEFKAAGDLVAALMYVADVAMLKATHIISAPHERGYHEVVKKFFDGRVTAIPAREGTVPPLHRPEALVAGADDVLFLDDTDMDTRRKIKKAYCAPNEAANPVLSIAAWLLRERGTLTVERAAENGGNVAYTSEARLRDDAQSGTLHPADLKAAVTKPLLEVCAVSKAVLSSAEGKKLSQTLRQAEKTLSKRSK

[10] = target: T4, Tyrosyl-tRNA synthetase, putative (Trypanosoma cruzi (strain CL Brener)); test: Trypanosoma cruzi tyrosyl tRNA synthetase (TcYRS) SOP; assay type: functional; details: 30 µM
[11] = target: Chromo domain-containing protein 1 (Saccharomyces cerevisiae (strain ATCC 204508 / S288c) (Baker's yeast)) (UniProt P32657); test: ScCHD-1 Enzyme Inhibition Assay; assay type: functional; details: 30 µM; note: in the data most compounds retested in dose-response had high values
Chromo domain-containing protein 1 (Saccharomyces cerevisiae (strain ATCC 204508 / S288c) (Baker's yeast)), sequence (P32657 whole entry, the tested form may be a part): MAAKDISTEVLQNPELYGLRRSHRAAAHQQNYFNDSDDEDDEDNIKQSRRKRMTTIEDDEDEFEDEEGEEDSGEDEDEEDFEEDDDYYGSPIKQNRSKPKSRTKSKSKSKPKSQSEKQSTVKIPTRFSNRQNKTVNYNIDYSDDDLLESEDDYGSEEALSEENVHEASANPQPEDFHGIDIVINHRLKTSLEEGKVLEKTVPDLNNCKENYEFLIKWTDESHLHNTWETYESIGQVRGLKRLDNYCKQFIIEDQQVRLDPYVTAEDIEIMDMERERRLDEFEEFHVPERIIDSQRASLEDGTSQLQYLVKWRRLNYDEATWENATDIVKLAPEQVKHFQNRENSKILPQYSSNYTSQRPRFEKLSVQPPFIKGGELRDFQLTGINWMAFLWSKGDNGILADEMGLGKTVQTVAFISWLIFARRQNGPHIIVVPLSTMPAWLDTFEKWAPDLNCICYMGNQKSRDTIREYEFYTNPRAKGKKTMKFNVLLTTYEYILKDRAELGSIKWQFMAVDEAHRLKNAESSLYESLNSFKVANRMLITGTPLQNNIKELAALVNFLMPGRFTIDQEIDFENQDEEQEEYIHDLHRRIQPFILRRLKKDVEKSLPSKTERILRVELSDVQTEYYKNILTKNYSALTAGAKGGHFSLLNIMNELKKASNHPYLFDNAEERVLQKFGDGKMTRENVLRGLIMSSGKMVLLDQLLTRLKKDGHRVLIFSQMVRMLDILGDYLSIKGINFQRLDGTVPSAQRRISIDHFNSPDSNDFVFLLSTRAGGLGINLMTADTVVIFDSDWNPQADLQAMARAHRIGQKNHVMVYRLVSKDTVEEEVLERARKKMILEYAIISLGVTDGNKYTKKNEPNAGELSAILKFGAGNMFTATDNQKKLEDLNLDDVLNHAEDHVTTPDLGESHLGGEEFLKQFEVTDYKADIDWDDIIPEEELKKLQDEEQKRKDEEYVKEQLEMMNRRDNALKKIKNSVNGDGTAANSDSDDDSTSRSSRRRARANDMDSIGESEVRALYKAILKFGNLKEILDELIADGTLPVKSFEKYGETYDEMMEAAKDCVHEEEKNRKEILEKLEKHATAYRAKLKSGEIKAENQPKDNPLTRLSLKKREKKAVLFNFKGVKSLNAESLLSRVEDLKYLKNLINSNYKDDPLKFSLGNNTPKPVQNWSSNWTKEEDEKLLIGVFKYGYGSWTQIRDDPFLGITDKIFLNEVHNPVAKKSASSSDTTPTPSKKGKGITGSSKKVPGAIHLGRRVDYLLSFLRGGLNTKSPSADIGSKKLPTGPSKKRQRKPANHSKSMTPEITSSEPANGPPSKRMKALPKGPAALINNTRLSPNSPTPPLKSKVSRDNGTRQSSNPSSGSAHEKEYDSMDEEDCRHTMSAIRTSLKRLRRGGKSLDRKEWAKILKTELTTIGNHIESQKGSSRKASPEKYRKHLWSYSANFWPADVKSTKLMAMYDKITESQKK

Protein translocase subunit SecA (Escherichia coli (strain K12)), sequence (P10408 whole entry): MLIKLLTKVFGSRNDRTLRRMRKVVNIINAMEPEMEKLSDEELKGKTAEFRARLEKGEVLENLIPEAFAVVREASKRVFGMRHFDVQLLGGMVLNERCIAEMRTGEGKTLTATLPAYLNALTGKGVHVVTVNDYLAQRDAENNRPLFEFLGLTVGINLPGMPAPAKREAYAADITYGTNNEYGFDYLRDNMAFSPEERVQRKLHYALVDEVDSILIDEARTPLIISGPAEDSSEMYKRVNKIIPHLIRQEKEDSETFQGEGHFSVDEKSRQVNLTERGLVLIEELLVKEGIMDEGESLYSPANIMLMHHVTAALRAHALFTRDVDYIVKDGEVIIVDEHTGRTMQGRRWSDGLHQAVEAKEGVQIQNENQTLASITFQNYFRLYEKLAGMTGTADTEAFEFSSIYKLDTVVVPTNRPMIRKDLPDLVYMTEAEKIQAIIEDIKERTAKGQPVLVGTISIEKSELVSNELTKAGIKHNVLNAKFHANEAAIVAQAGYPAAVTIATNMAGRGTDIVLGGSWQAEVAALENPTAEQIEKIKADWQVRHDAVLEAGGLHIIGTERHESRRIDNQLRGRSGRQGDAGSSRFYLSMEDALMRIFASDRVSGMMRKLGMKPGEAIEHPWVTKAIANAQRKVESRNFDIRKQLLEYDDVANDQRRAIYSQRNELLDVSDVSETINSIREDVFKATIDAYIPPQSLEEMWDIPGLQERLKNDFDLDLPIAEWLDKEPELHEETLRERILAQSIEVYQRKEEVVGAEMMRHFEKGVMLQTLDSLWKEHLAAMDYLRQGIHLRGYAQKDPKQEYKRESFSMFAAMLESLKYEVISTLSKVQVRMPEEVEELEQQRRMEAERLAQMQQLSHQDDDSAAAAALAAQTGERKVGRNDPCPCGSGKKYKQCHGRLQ

## CCn1ccnc1CN1CCN(CC(=O)NC(C)(C#N)C2CC2)CC1 (stereo unspecified)
[1]
  Percent Effect: 1.69%
[2]
  Percent Effect: 15.8%
[3]
  Percent Effect: -1.29%
[4]
  Percent Effect: -1.29%
[5]
  Percent Effect: -8.84%
[6]
  Percent Effect: -3.45%
[7]
  Percent Effect: 18.9%
[8]
  Percent Effect: 16.7%
[9]
  Percent Effect: 5.39%
[10]
  Percent Effect: 9.76%
[11]
  Percent Effect: -5.07%

## O=C1NCCN1C1CCN(CCc2cccs2)CC1
[1]
  Percent Effect: -7%
[2]
  Percent Effect: 18.2%
[3]
  Percent Effect: -1.15%
[4]
  Percent Effect: -8.84%
[5]
  Percent Effect: 5.78%
[6]
  Percent Effect: -3.16%
[7]
  Percent Effect: 17.5%
[8]
  Percent Effect: 2.25%
[9]
  Percent Effect: 5.71%
[10]
  Percent Effect: 23.5%
[11]
  Percent Effect: -17.6%

## CS(=O)(=O)c1ccc(CNC2CCCN(c3cccnn3)C2)cc1 (stereo unspecified)
[1]
  Percent Effect: -2.48%
[2]
  Percent Effect: 18.2%
[3]
  Percent Effect: 4.4%
[4]
  Percent Effect: -0.526%
[5]
  Percent Effect: 0.686%
[6]
  Percent Effect: 6.53%
[7]
  Percent Effect: 12.5%
[8]
  Percent Effect: 9.14%
[9]
  Percent Effect: 8.57%
[10]
  Percent Effect: 21.2%
[11]
  Percent Effect: -19%

## O=C(Nc1ccccc1OC(F)F)C1=NN(c2ccccc2)C(=O)CN1
[1]
  Percent Effect: -1.64%
[2]
  Percent Effect: 10.1%
[3]
  Percent Effect: -3.73%
[4]
  Percent Effect: -7.92%
[5]
  Percent Effect: -3.87%
[6]
  Percent Effect: 3.04%
[7]
  Percent Effect: 8.11%
[8]
  Percent Effect: 8.86%
[9]
  Percent Effect: -0.493%
[10]
  Percent Effect: 11.4%
[11]
  Percent Effect: -4.54%

## Cc1nc([C@@H]2C[C@@H]3CCN(C(=O)c4occc4C)C[C@H]3O2)no1
[1]
  Percent Effect: -6.42%
[2]
  Percent Effect: 0%
[3]
  Percent Effect: 6.51%
[4]
  Percent Effect: 3.94%
[5]
  Percent Effect: -1.74%
[6]
  Percent Effect: -52.1%
[7]
  Percent Effect: 4.1%
[8]
  Percent Effect: 7.9%
[9]
  Percent Effect: -1.04%
[10]
  Percent Effect: -5%
[11]
  Percent Effect: -4.87%

## CN(CC1(O)CCCN(c2ccccn2)C1)C(=O)Cc1ccsc1 (stereo unspecified)
[1]
  Percent Effect: -5.09%
[2]
  Percent Effect: 4.05%
[3]
  Percent Effect: 12%
[4]
  Percent Effect: 3.61%
[5]
  Percent Effect: -0.198%
[6]
  Percent Effect: -1.62%
[7]
  Percent Effect: -2.18%
[8]
  Percent Effect: -8.8%
[9]
  Percent Effect: 6.45%
[10]
  Percent Effect: 9.09%
[11]
  Percent Effect: 3.9%

## Cc1cccc(CN(C)Cc2nc3c(cnn3C)c(=O)[nH]2)c1
[1]
  Percent Effect: -3.57%
[2]
  Percent Effect: 21.1%
[3]
  Percent Effect: -0.412%
[4]
  Percent Effect: -12.2%
[5]
  Percent Effect: -5.51%
[6]
  Percent Effect: -5.04%
[7]
  Percent Effect: 3.3%
[8]
  Percent Effect: -2.73%
[9]
  Percent Effect: 8.37%
[10]
  Percent Effect: 23.5%
[11]
  Percent Effect: -7.57%

## COc1ccccc1CC1CCCN(CCC#N)C1 (stereo unspecified)
[1]
  Percent Effect: -3.04%
[2]
  Percent Effect: 5.2%
[3]
  Percent Effect: -0.847%
[4]
  Percent Effect: 2.02%
[5]
  Percent Effect: 3.82%
[6]
  Percent Effect: 4.42%
[7]
  Percent Effect: -6.39%
[8]
  Percent Effect: 8.44%
[9]
  Percent Effect: 2.86%
[10]
  Percent Effect: 11.8%
[11]
  Percent Effect: -9.24%

## CCn1ccnc1CN1CCC(CNC(=O)c2ccc(C)nc2)C1 (stereo unspecified)
[1]
  Percent Effect: -0.749%
[2]
  Percent Effect: 10.4%
[3]
  Percent Effect: 4.72%
[4]
  Percent Effect: 15.7%
[5]
  Percent Effect: 6.39%
[6]
  Percent Effect: -1.38%
[7]
  Percent Effect: 12%
[8]
  Percent Effect: 15.6%
[9]
  Percent Effect: 8.6%
[10]
  Percent Effect: 16.1%
[11]
  Percent Effect: -3.08%

## CNC(=O)c1cccc(NC(=O)Cn2nc(-c3cccs3)oc2=O)c1
[1]
  Percent Effect: -8.44%
[2]
  Percent Effect: 13.5%
[3]
  Percent Effect: 133%
[4]
  Percent Effect: 18.8%
[5]
  Percent Effect: 9.38%
[6]
  Percent Effect: -0.924%
[7]
  Percent Effect: 4.13%
[8]
  Percent Effect: -0.599%
[9]
  Percent Effect: 6.93%
[10]
  Percent Effect: 13.4%
[11]
  Percent Effect: -2.88%

## CC(C)NS(=O)(=O)c1cc(C(=O)O)cc(-c2ccc(CN(C)C)cc2)c1
[1]
  Percent Effect: -8.02%
[2]
  Percent Effect: 0%
[3]
  Percent Effect: 5.48%
[4]
  Percent Effect: -7.27%
[5]
  Percent Effect: -3.81%
[6]
  Percent Effect: -0.248%
[7]
  Percent Effect: 13.7%
[8]
  Percent Effect: 0.283%
[9]
  Percent Effect: 0%
[10]
  Percent Effect: 1.24%
[11]
  Percent Effect: -4.61%
